# Measured values taken from PubChem BioAssay (NCATS).
# Results filed as inconclusive are left out. Active and inactive are the calls of the source. Unless noted, calls come from the whole dose curve.
# Experiments:
# [1] = qHTS drug screen for cell cycle checkpoint inhibitors in PARPi-resistant BRCA-mutant ovarian cancer cell lines. (AID 1963452); settings: PEO1/OlaR viability, CellTiter-Glo luminescence, 96 h, stronger effect = lower value
# How it was run: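 PEO1, PEO4 and PEO1/OlaR ovarian cancer cells, 600 per well, exposed 96 h at 37C to a dilution series. Viability read by CellTiter-Glo luminescence, normalized to DMSO and empty wells; activity summarized as Z-AUC.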
# [2] = qHTS profiling for inhibitors of Plasmodium falciparum proliferation (AID 504749; active = well fitted curve in the direction sought with a large enough effect; an effect the other way counts as inactive or inconclusive;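 note: 0% = DMSO vehicle and full inhibition = artemisinin control; nearly all actives have a fitted effect of over 60% in size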); settings: P. falciparum in erythrocytes, SYBR Green DNA, 72 h; series mostly up to 28.7 µM
# How it was run: (§1)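 Quantitative HTS: compounds pinned into medium, infected erythrocytes added (0.3% parasitemia, 2.5% hematocrit), 72 h culture at 37 C under 5% CO2. Saponin/Triton lysis with SYBR Green I, overnight RT, then fluorescence read.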
# 3D7 = assay: as above; settings: P. falciparum in erythrocytes, SYBR Green DNA, 72 h; series mostly up to 28.7 µM
# How it was run: as §1
# 7G8 = assay: as above; settings: P. falciparum in erythrocytes, SYBR Green DNA, 72 h; series mostly up to 28.7 µM
# How it was run: as §1
# AA1029 = assay: as above; settings: P. falciparum in erythrocytes, SYBR Green DNA, 72 h; series mostly up to 28.7 µM
# How it was run: as §1
# AS120 = assay: as above; settings: P. falciparum in erythrocytes, SYBR Green DNA, 72 h; series mostly up to 28.7 µM
# How it was run: as §1
# [3] = Dual reporter qHTS for agonist of Pregnane X Receptor (hPXR) against the NCATS DSHEA and TCM libraries: Fluorescence readout (AID 1920058; active = well fitted curve in the direction sought with a large enough effect; an effect the other way counts as inactive or inconclusive; note: 0% is about no effect); settings: PXR dual reporter cells; series mostly up to 40 µM
# How it was run: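 Viability readout (CellTiter-Fluor, 405/540 nm, 1 h) from agonist-mode PXR dual reporter in hPXR-Luc HepG2 cells. Substances ~24 h, 37 °C, 5% CO2; rifampicin reference, tetraoctyl ammonium bromide cytotoxic control.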
# [4] = target: Nuclear receptor subfamily 1 group I member 2 (Homo sapiens) (UniProt O75469); assay: Dual reporter qHTS for agonist of Pregnane X Receptor (hPXR) against the NCATS DSHEA and TCM libraries: Luminescence readout (AID 1920059; active = well fitted curve in the direction sought with a large enough effect; an effect the other way counts as inactive or inconclusive; note: potency is the fitted concentration of half-maximal effect); settings: hPXR dual reporter cells, luciferase luminescence agonist; series mostly up to 22 µM
# Excerpt: (§2) Assay Development and Screening Technology Laboratory (ADST)
# (§3) National Center for Advancing Translational Sciences (NCATS), Rockville, MD
# (§4) National Institute of Health (NIH), Bethesda, Maryland
# (§5) Dietary Supplements and Natural Products have minor oversight of their safety and efficacy. We assembled a collection of Dietary Supplements and Natural Products (DSNP) as well as Traditional Chinese Medicinal (TCM) Plant extracts, which were screened against an in vitro panel of assays, including a liver cytochrome p450 enzyme panel, CAR/PXR signaling pathways, and P-gp transporter assays, to assess their activity. This pipeline facilitated the interrogation of Natural Product-Drug Interaction (NaPDI) through prominent metabolizing pathways. In addition, we compared the activity profiles of the DSNP/TCM substances with those of an approved drug collection. […] Overall, we highlight four significant bioactivity profiles (measured by p-values) as examples of this prediction. […] To profile potential P-gp activity, a differential cell viability was measured against two cell lines: a parental KB-3-1 human cervical adenocarcinoma cell line and the drug-resistant subline KB-8-5-11 that overexpresses P-gp. […]
# (§6) 8; Read; Fluorescence; ViewLux plate reader. […]
# (§7) 11; Read; Luminescence; ViewLux plate reader. […]
# [5] = Dual reporter qHTS for antagonist of Pregnane X Receptor (hPXR) against the NCATS DSHEA and TCM libraries: Fluorescence Readout (AID 1920061; active = well fitted curve in the direction sought with a large enough effect; an effect the other way counts as inactive or inconclusive; note: 0% is about no effect); settings: PXR dual reporter cells, antagonist mode; series mostly up to 40 µM
# Excerpt: as §2, §3, §4, §5, §6, §7
# [6] = target: Nuclear receptor subfamily 1 group I member 2 (Homo sapiens) (UniProt O75469); assay: Dual reporter qHTS for antagonist of Pregnane X Receptor (hPXR) against the NCATS DSHEA and TCM libraries: Luminescence Readout (AID 1920060; active = well fitted curve in the direction sought with a large enough effect; an effect the other way counts as inactive or inconclusive;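 note: HepG2 cells carrying hPXR luciferase reporter stimulated with rifampicin at 2 µM; 0% is about no effect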); settings: hPXR dual reporter cells, luciferase luminescence, antagonist mode; series mostly up to 40 µM
# How it was run: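 HepG2 hPXR-Luc, 2000 cells/well, charcoal-stripped FBS medium; 5 h attach; RIF 2 uM final; 24 h 37C/5% CO2; CellTiter-Fluor 1 h, fluor 405/540; ONE-Glo 30 min RT, lum.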
# [7] = measured here: PEO1 parental Z-AUC
# Nuclear receptor subfamily 1 group I member 2 (Homo sapiens), sequence (O75469 whole entry, looked up): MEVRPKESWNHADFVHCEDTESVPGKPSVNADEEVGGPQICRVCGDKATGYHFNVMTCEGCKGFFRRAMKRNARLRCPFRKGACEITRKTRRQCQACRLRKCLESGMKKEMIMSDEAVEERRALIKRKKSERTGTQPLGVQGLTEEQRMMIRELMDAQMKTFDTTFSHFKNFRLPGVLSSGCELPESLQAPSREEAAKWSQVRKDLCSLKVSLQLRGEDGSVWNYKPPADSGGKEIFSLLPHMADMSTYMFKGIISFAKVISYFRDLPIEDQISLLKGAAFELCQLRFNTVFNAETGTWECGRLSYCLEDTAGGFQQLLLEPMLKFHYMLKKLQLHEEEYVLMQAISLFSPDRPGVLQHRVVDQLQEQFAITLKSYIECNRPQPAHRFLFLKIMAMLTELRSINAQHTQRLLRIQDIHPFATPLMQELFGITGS
compound,measurement,setting,value
Cc1c(F)cc(C(=O)NC2CC2)cc1-c1ccc(C(=O)NCC(C)(C)C)cn1,Z-AUC,[1],0.819 (inactive)
same,Z-AUC,[1]; [7],0.354
same,Z-AUC,[1]; measured here: PEO4 Z-AUC,0.681
Cc1nc(-c2cccnc2)sc1C(=O)Nc1ccccc1-c1cn2c(CN3CCOCC3)csc2n1,Z-AUC,[1],0.405 (inactive)
same,Z-AUC,[1]; [7],-0.0743
same,Z-AUC,[1]; measured here: PEO4 Z-AUC,0.19
Nc1ncnc2c1C(=O)N(c1ccc(C3CCC(CC(=O)O)CC3)cc1)CCO2 (centres undefined),Z-AUC,[1],0.276 (inactive)
same,Z-AUC,[1]; [7],0.0726
same,Z-AUC,[1]; measured here: PEO4 Z-AUC,0.138
Cc1ncc(NC(=O)c2ccc(CN3CCN(C)CC3)c(C(F)(F)F)c2)cc1Nc1nccc(-c2cccnc2)n1,Z-AUC,[1],0.889 (inactive)
same,Z-AUC,[1]; [7],-0.0515
same,Z-AUC,[1]; measured here: PEO4 Z-AUC,-0.0456
O=C(/C=C/C=C/c1ccc2c(c1)OCO2)N1CCCCC1,Z-AUC,[1],1.54 (inactive)
same,Z-AUC,[1]; [7],1.2
same,Z-AUC,[1]; measured here: PEO4 Z-AUC,2.18
CCC(CC)CC1(C(=O)Nc2ccccc2SC(=O)C(C)C)CCCCC1,Z-AUC,[1],-0.732 (inactive)
same,Z-AUC,[1]; [7],-0.887
same,Z-AUC,[1]; measured here: PEO4 Z-AUC,-0.923
CCc1cccc2c3c([nH]c12)[C@@](CC)(CC(=O)O)OCC3,outcome,[2],inactive
same,outcome,3D7,inactive
same,outcome,7G8,inactive
same,outcome,AA1029,inactive
same,outcome,AS120,inactive
O=C1NC(=O)/C(=C/c2cccc(C(F)(F)F)c2)S1,Z-AUC,[1],0.536 (inactive)
same,Z-AUC,[1]; [7],0.151
same,Z-AUC,[1]; measured here: PEO4 Z-AUC,0.0196
O=C(O)CC1CCC(c2ccc(-c3ccc(Nc4ccc(C(F)(F)F)nc4)cn3)cc2)CC1 (centres undefined),Z-AUC,[1],-0.639 (inactive)
same,Z-AUC,[1]; [7],-0.457
same,Z-AUC,[1]; measured here: PEO4 Z-AUC,-0.671
O=C(OCC1=C[C@@H](O)[C@@H]2C=CO[C@@H](O[C@@H]3O[C@H](CO)[C@@H](O)[C@H](O)[C@H]3O)[C@H]12)c1ccc(O)cc1,outcome,[3],inactive
same,Potency,[4],inactive
same,outcome,[5],inactive
N#Cc1ccc(C2CCCc3cncn32)cc1 (centres undefined),Z-AUC,[1],0.659 (inactive)
same,Z-AUC,[1]; [7],0.67
same,Z-AUC,[1]; measured here: PEO4 Z-AUC,0.567
N#CN1CCC[C@@H](n2nc(-c3ccc(Oc4ccc(F)cc4F)cc3)c(C(N)=O)c2N)C1,Z-AUC,[1],-0.296 (inactive)
same,Z-AUC,[1]; [7],0.0658
same,Z-AUC,[1]; measured here: PEO4 Z-AUC,0.537
C[C@@H]1O[C@@H](O[C@@H]2\C=C/C=C\C=C/C=C\C[C@H](C)OC(=O)/C=C\[C@H]3O[C@@H]3C[C@H](O)C[C@]3(O)C[C@@H](O)[C@@H](C(=O)O)[C@H](C2)O3)[C@H](O)[C@H](N)[C@@H]1O,Z-AUC,[1],1.98 (inactive)
same,Z-AUC,[1]; [7],1.57
same,Z-AUC,[1]; measured here: PEO4 Z-AUC,1.97
COCCCc1sc(-c2ccccc2)nc1C(=O)Nc1ccccc1-c1nc2cc(CN3CCCC3)cnc2s1,Z-AUC,[1],0.0751 (inactive)
same,Z-AUC,[1]; [7],-0.146
same,Z-AUC,[1]; measured here: PEO4 Z-AUC,0.43
Cc1ccccc1-n1nc(-c2c(-c3ccc(F)cc3)nn3c2NC[C@@H](CO)C3)ccc1=O,Z-AUC,[1],0.0215 (inactive)
same,Z-AUC,[1]; [7],0.2
same,Z-AUC,[1]; measured here: PEO4 Z-AUC,0.209
COc1cccc2c1c(O)c(C(=O)N(C)c1ccc(C(F)(F)F)cc1)c(=O)n2C,Z-AUC,[1],0.835 (inactive)
same,Z-AUC,[1]; [7],0.409
same,Z-AUC,[1]; measured here: PEO4 Z-AUC,0.643
N#Cc1cccc(-c2c[nH]c3ncnc(N4CCOCC4)c23)c1,Z-AUC,[1],0.0885 (inactive)
same,Z-AUC,[1]; [7],0.762
same,Z-AUC,[1]; measured here: PEO4 Z-AUC,0.859
CCCCOc1nc(N)c2c(n1)N(Cc1cccc(CN3CCCC3)c1)CC(=O)N2,Z-AUC,[1],-0.393 (inactive)
same,Z-AUC,[1]; [7],-0.969
same,Z-AUC,[1]; measured here: PEO4 Z-AUC,-0.664
Nc1ncnc2c1c(COc1cccc(Cl)c1)nn2C1CCOCC1,Z-AUC,[1],-1.18 (inactive)
same,Z-AUC,[1]; [7],-0.772
same,Z-AUC,[1]; measured here: PEO4 Z-AUC,-0.767
Cc1cccc(-c2nn3c(c2-c2ccnc4ccc(C(N)=O)cc24)CCC3)n1,Z-AUC,[1],1.11 (inactive)
same,Z-AUC,[1]; [7],0.368
same,Z-AUC,[1]; measured here: PEO4 Z-AUC,0.508
CCOC(=O)C(CCc1ccccc1)NC(C)C(=O)N1Cc2ccccc2CC1C(=O)O (centres undefined),outcome,[2],inactive
same,outcome,3D7,inactive
same,outcome,7G8,inactive
same,outcome,AA1029,inactive
same,outcome,AS120,inactive
Cc1ncc(Cl)cc1NCc1ccc(C(=O)NC(CC2CCCC2)C(=O)NC2CC2)s1 (centres undefined),Z-AUC,[1],-0.347 (inactive)
same,Z-AUC,[1]; [7],-0.204
same,Z-AUC,[1]; measured here: PEO4 Z-AUC,0.18
CC(C)[C@](O)(c1ccc2cc(OC(F)F)c(OC(F)F)cc2c1)c1cn[nH]n1,Z-AUC,[1],-0.262 (inactive)
same,Z-AUC,[1]; [7],-0.434
same,Z-AUC,[1]; measured here: PEO4 Z-AUC,-0.604
Cc1noc2c1-c1ccccc1C(c1ccc(Cl)cc1)=N[C@H]2CC(N)=O,Z-AUC,[1],-0.193 (inactive)
same,Z-AUC,[1]; [7],-0.00939
same,Z-AUC,[1]; measured here: PEO4 Z-AUC,-0.463
CC(=O)O[C@@H]1C[C@@H](C)[C@](O)(CCC2=CC(=O)OC2)[C@@]2(C)CCCC(C)(C)C12 (some centres undefined),outcome,[3],inactive
same,Potency,[4],12.6 µM (active)
same,outcome,[6],inactive
same,outcome,[5],inactive
COc1ccc2[nH]c(S(=O)Cc3ncc(C)c(OC)c3C)nc2c1 (centres undefined),Z-AUC,[1],0.929 (inactive)
same,Z-AUC,[1]; [7],1.11
same,Z-AUC,[1]; measured here: PEO4 Z-AUC,1.24
CC(C)N(CCCNC(=O)Nc1ccc(C(C)(C)C)cc1)C[C@H]1O[C@@H](n2ccc3c(N)ncnc32)[C@H](O)[C@@H]1O,Z-AUC,[1],-0.352 (inactive)
same,Z-AUC,[1]; [7],-0.286
same,Z-AUC,[1]; measured here: PEO4 Z-AUC,-0.377
O=C(COCC(=O)N1CCN(C(c2ccccc2)c2ccccc2)CC1)Nc1ccc(Cl)cc1C(=O)O,Z-AUC,[1],1.8 (inactive)
same,Z-AUC,[1]; [7],1.44
same,Z-AUC,[1]; measured here: PEO4 Z-AUC,1.34
